Bioassay records: PubChem, National Center for Advancing Translational Sciences (NCATS)
Nrf2 inh = inhibitors of Nrf2 signaling | actives 2.1% (n = 360,000) | Potency, µM (series often up to 46 µM), usual class: inhibitors | A549 ARE-Fluc reporter, luciferase luminescence, 18-24 h | AID 504444; note: nearly all actives have a fitted effect of over 60% in size
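In this cell-based qHTS, ARE-driven firefly luciferase in A549 cells reports Nrf2 activity; the luminescent signal after BugLite lysis is the measured value, with a prior CellTiter-Fluor read for cell health.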
Nrf2 ARE act = activates Nrf2 signaling; AREc32 ARE-luciferase reporter (MCF7-derived line), luminescence, 24 h; Potency, µM (top dose mostly 46.1 µM), most hits filed as activators; AID 624171; actives 0.31% (n = 410,000); note: nearly all actives have a fitted effect of over 65% in size
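ARE-driven firefly luciferase activity in AREc32 cells measured after a 24 hr compound exposure at 37 deg C, using Steady-Glo reagent and a 30 min room-temperature hold.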
A549 tox = A549 cytotoxicity, counter-screen for Nrf2 inhibitors | A549 ARE-Fluc cells, CellTiter-Fluor viability, 18-24 h | Potency, µM (titrated, usually from 46 µM), hits mostly inhibitors | actives 0.16% (n = 390,000)
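A549 ARE-Fluc cells in 5% FBS OPTI-MEM, 5000 cells/well, rested 2 h then exposed to compounds in concentration-response for 18-24 h at 37 °C. Viability by CellTiter-Fluor fluorescence (Ex 405/Em 525) after 30 min; luciferase luminescence (BugLite, 15 min, RT) read afterwards.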
IDH1 R132H inh = human IDH1 R132H inhibition. IDH1-R132H enzyme, NADPH consumption, diaphorase/resazurin fluorescence. Potency, µM (top dose mostly 76.6 µM), hits mostly inhibitors. actives 0.093% (n = 390,000). AID 602179; note: nearly all actives have a fitted effect of over 65% in size
Target sequence (O75874 whole entry R132H, stated change not applied): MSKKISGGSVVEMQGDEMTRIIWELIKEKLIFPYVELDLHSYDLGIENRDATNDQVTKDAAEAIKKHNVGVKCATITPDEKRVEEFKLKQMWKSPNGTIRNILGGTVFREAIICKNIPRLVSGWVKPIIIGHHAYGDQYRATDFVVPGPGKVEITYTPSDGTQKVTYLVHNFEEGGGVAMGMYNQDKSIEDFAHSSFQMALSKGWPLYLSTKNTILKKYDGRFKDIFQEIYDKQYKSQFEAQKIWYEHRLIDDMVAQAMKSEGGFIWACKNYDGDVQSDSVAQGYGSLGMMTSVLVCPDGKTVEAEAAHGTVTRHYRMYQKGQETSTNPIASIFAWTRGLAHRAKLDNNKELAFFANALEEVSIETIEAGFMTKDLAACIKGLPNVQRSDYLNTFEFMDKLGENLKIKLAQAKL
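IDH1-R132H (0.5 ug/mL) preincubated 30 min with compound, then NADPH (0.016 mM) and alpha-KG (2 mM) added; 80 min at RT, pH 7.5. Remaining NADPH coupled via diaphorase/resazurin to fluorescence (540/590 nm); concentration-response curves normalized to no-enzyme control.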
ELG1 repair inh = ELG1-dependent DNA repair inhibition; HEK293T ELG1-luciferase reporter, luminescence, 16 h; DNA damage induced by 5-fluorouridine; Potency, µM (titrated, usually from 46.1 µM), actives largely listed as inhibitors; actives 2.3% (n = 330,000); note: nearly all actives have a fitted effect of over 55% in size
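DMSO vehicle served as the neutral condition. Each well held 2,000 cells given 5-fluorouridine plus compound; after 16 hr at 37 °C/5% CO2, ONE-Glo was added and luciferase measured 30 min later.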
Hits are given with their value. Hits are enriched below; roughly 3.8% of the tested compounds scored in any of these assays. Calls come from the whole dose curve; as a rule, active = well fitted curve in the direction sought with a large enough effect; inconclusive = small, poorly fitted or top-dose-only effect, or another doubt; inactive = no such curve, though single readings can be large; an effect the other way counts as inactive or inconclusive.

Results for Cc1ccc(NC(=O)CSc2ncc3c(n2)-c2ccc(Cl)cc2N(C)S3(=O)=O)cc1F ?
Nrf2 inh: inconclusive; Nrf2 ARE act: inactive; A549 tox: inactive; IDH1 R132H inh: inactive

Results for Cc1ccc(NC(=S)NNc2ncc(C(F)(F)F)cc2Cl)cc1 ?
Nrf2 inh: 23µM; Nrf2 ARE act: inactive; A549 tox: inactive; IDH1 R132H inh: inactive; ELG1 repair inh: inconclusive

Results for Cc1cc(C(=O)COc2cccc([N+](=O)[O-])c2)c(C)n1C1CC1 ?
Nrf2 inh: inactive; Nrf2 ARE act: inactive; A549 tox: inactive; IDH1 R132H inh: inactive; ELG1 repair inh: inconclusive

Results for Cc1ccc2nc(-c3ccccc3)cc(C(=O)NNC(=O)c3csc(N4CCOCC4)n3)c2c1 ?
Nrf2 inh: inconclusive; Nrf2 ARE act: inactive; A549 tox: inactive; IDH1 R132H inh: inactive; ELG1 repair inh: 6.5µM

What do the screens show for `O=C(Cn1c(=O)n(Cc2nc(-c3ccccc3)no2)c(=O)c2cc3c(cc21)OCO3)Nc1ccc(Cl)cc1`?
Nrf2 inh: inactive; Nrf2 ARE act: inactive; A549 tox: inactive; IDH1 R132H inh: inactive

How did Cc1cccc(S(=O)(=O)N2CCN(S(=O)(=O)c3ccc4c(c3)OCCO4)CC2)c1 do in these assays?
Nrf2 inh: inactive; A549 tox: inactive

What do the screens show for `Clc1ccc2nc(-c3ccco3)c(Cc3ccccc3)n2c1`?
Nrf2 ARE act: 10µM

Results for CC1=NOC(=O)/C1=C\c1ccc(-c2cccc(Cl)c2)o1 ?
Nrf2 inh: inactive; Nrf2 ARE act: inactive; A549 tox: inactive; IDH1 R132H inh: 37µM; ELG1 repair inh: inconclusive

Results for CS(=O)(=O)N1CCN(c2ccccc2NC(=O)c2ccc(-c3ccc(Cl)cc3Cl)o2)CC1 ?
Nrf2 inh: inactive; Nrf2 ARE act: inactive; A549 tox: inactive; IDH1 R132H inh: inactive; ELG1 repair inh: inconclusive

Results for C/C(=N\NC(=O)C1CCCN(S(=O)(=O)c2ccccc2)C1)c1ccccn1 (stereo not drawn) ?
Nrf2 inh: 12µM; Nrf2 ARE act: inactive; A549 tox: inconclusive; IDH1 R132H inh: inactive; ELG1 repair inh: inconclusive

Results for Cc1ccc2nc(NC(=O)C3CCN(S(=O)(=O)c4cccc5nsnc45)CC3)sc2c1 ?
Nrf2 inh: inconclusive; Nrf2 ARE act: inactive; A549 tox: inactive; IDH1 R132H inh: inactive; ELG1 repair inh: 16.4µM

Results for COc1ccc(Br)cc1C1NC(c2ccc3c(c2)OCO3)=CC(c2cc(Cl)ccc2O)N1 (stereo not drawn) ?
Nrf2 inh: inactive; A549 tox: inactive

Results for CC(=O)c1c(C)[nH]c(C(=O)OCC(=O)Nc2cccnc2Cl)c1C ?
Nrf2 inh: 25.9µM; Nrf2 ARE act: inactive; A549 tox: inactive; IDH1 R132H inh: inactive; ELG1 repair inh: inconclusive

How did CCn1c(CSCc2ccc(C)cc2)nnc1SCC(=O)N1CCN(c2ccccc2)CC1 do in these assays?
Nrf2 inh: 20.6µM; Nrf2 ARE act: inactive; A549 tox: inconclusive; IDH1 R132H inh: inactive; ELG1 repair inh: 18.4µM

Results for CCOC(=O)c1sc(NC(=O)CSc2n[nH]c(-c3ccccc3)n2)c(C#N)c1C ?
Nrf2 inh: 23.1µM; Nrf2 ARE act: inactive; A549 tox: inactive; IDH1 R132H inh: inactive; ELG1 repair inh: inconclusive

How did c1ccc(CCNc2ccc3c(c2)Cc2ccccc2-3)nc1 do in these assays?
Nrf2 inh: inconclusive; Nrf2 ARE act: inactive; A549 tox: inactive; IDH1 R132H inh: inactive

Results for CC(=O)Nc1cc[n+](CC(=O)c2ccc(Cl)cc2)cc1 ?
Nrf2 inh: 23.1µM; Nrf2 ARE act: inactive; A549 tox: inactive; IDH1 R132H inh: inactive; ELG1 repair inh: inactive

What do the screens show for `COc1cccc(N2CCc3c(C)nc4ccc(Cl)cc4c32)c1`?
Nrf2 inh: inconclusive; Nrf2 ARE act: inactive; A549 tox: inconclusive; IDH1 R132H inh: inactive; ELG1 repair inh: 23µM

How did Nc1nc(-c2ccco2)nn1C(=O)c1ccc(F)cc1 do in these assays?
Nrf2 inh: 18µM; Nrf2 ARE act: inactive; A549 tox: inactive; IDH1 R132H inh: inactive; ELG1 repair inh: inactive

How did CN(CC(=O)Nc1ccccc1Br)C(=O)c1ccccc1-c1nc2ccccc2s1 do in these assays?
Nrf2 inh: inactive; Nrf2 ARE act: inactive; A549 tox: inactive; IDH1 R132H inh: inactive; ELG1 repair inh: 20.6µM

Results for CC(C)OCCCNC(=O)Cc1ccc(NC(=O)N2CCCCc3ccccc32)cc1 ?
Nrf2 inh: inactive; Nrf2 ARE act: inactive; A549 tox: inactive; IDH1 R132H inh: inactive

What do the screens show for `Fc1c(F)c(-n2nnc3ccccc32)c(F)c(F)c1Cl`?
Nrf2 inh: inactive; Nrf2 ARE act: inactive; A549 tox: inactive; IDH1 R132H inh: inactive; ELG1 repair inh: inactive

How did Cc1cc(-n2c(C)cc(C(=O)CSc3nc(N)cc(=O)[nH]3)c2C)no1 do in these assays?
Nrf2 inh: inconclusive; Nrf2 ARE act: inactive; A549 tox: inactive; IDH1 R132H inh: inactive; ELG1 repair inh: inactive

Results for COc1ccc(-c2nc(Cn3c(SCc4cccc(C(F)(F)F)c4)nc4cccnc43)c(C)o2)cc1OC ?
Nrf2 inh: 23.1µM; Nrf2 ARE act: inactive; A549 tox: inactive; IDH1 R132H inh: inactive

How did O=C(Nc1ccn(Cc2ccccc2F)n1)c1ccc(COc2ccccc2Cl)cc1 do in these assays?
Nrf2 inh: 18.4µM; Nrf2 ARE act: inactive; A549 tox: inactive; IDH1 R132H inh: inactive; ELG1 repair inh: inconclusive

What do the screens show for `O=C(Nc1nc(-c2ccc(Cl)cc2)cs1)c1cccnc1`?
Nrf2 inh: inconclusive; Nrf2 ARE act: inactive; A549 tox: inactive; IDH1 R132H inh: inactive; ELG1 repair inh: inactive

How did N#Cc1ccc(C(=O)N2CCCCC2c2cc(C(=O)Nc3cccc(C#N)c3)no2)cc1 (stereo not drawn) do in these assays?
Nrf2 ARE act: inactive

Results for C[C@H](CO)N1C[C@H](C)[C@@H](CN(C)Cc2ccc(Cl)c(Cl)c2)Oc2c(NC(=O)CCC(F)(F)F)cccc2C1=O ?
Nrf2 inh: 18µM; Nrf2 ARE act: inactive; A549 tox: inactive; IDH1 R132H inh: inactive; ELG1 repair inh: inactive

Results for O=C(c1cc(S(=O)(=O)N2CCOCC2)ccc1F)N(Cc1nnc(-c2ccccc2Cl)o1)C1CC1 ?
Nrf2 inh: inactive; Nrf2 ARE act: inactive; A549 tox: inactive; IDH1 R132H inh: inactive; ELG1 repair inh: inconclusive

What do the screens show for `Cc1nnc(-c2cccc(Br)c2)c2cn(-c3ccccc3)nc12`?
Nrf2 inh: inactive; Nrf2 ARE act: inactive; IDH1 R132H inh: inactive; ELG1 repair inh: inactive

How did COc1ccc(CN(C)C(=O)Cn2cc(C)c(=O)[nH]c2=O)cc1OC do in these assays?
Nrf2 inh: inactive; Nrf2 ARE act: inactive; A549 tox: inactive; IDH1 R132H inh: inactive

Results for COc1ccc(CCn2c3c(c(=O)[nH]c2=S)CN(CC(C)C)CN3)cc1OC ?
Nrf2 inh: inactive; A549 tox: inactive

Results for c1ccc(C[n+]2cccc(-c3ccccc3)c2)cc1 ?
Nrf2 inh: 18µM; Nrf2 ARE act: inactive; A549 tox: inactive; IDH1 R132H inh: inactive; ELG1 repair inh: inactive
